Only some compounds are listed: those with a hit (about 11% of all), similar ones and a draw of the others.
HPGD inh: blocks human HPGD enzyme activity | P15428 | Potency, µM, without a hit: at the top dose activity change, negative = inhibition, actives largely listed as inhibitors | purified HPGD, NADH fluorescence kinetic, PGE2 substrate | AID 894 | 4.3% of 150,000 active; also: potency is read from the fitted curve at half-maximal effect
Target sequence (P15428 whole entry, looked up): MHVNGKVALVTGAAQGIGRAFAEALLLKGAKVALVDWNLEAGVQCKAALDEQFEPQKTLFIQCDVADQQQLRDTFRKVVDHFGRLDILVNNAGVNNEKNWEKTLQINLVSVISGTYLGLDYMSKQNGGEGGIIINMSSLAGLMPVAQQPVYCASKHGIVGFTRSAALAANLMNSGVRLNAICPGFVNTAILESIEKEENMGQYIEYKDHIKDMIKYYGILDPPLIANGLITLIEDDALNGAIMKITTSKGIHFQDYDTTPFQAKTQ
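20 nM HPGD preincubated 15 min at room temperature with compound in 50 mM Tris-HCl pH 8, 0.01% Tween 20. Started with 1 mM NAD+ and 30 uM prostaglandin E2; NADH fluorescence (360/450 nm) read 5 times over 30-s intervals, last minus first.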
ALDH1A1 inh: ALDH1A1 (human) enzyme inhibition; P00352; Purified ALDH1A1, NADH fluorescence, propionaldehyde substrate; Potency, µM (doses to about 75.3 µM), for the others: top-dose activity, negative = inhibition, most hits filed as inhibitors; 7.3% of 220,000 active;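 also: potency is read from the fitted curve at half-maximal effect; plate controls were no enzyme wells and a reference inhibitor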
PNC inhibitor: inhibitors of perinucleolar compartment assembly | activity change (PNC), negative = inhibition, % at 10 µM | AID 2417 | PC3M PTB-GFP, PNC prevalence imaging, 16 h; active compounds read low | 3.1% of 140,000 active;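 active = readout at or below -70, meaning at least 70% loss of cells showing the perinucleolar compartment, a nuclear body marking cancer cells; inconclusive = readout between -30 and a set limit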;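 also: plate controls were DMSO wells for no effect and camptothecin positive control wells for full effect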
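PC3M cells stably expressing PTB-GFP, 750–1000 cells/well, treated 16 h at 37 °C with compound (23 nl of library stock), in duplicate. After paraformaldehyde fixation and Hoechst stain, imaged at 20x; PNC prevalence scored by image analysis.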
An asterisk follows results filed as active; ? = inconclusive; . = not tested or not shown; [ ] = another dose, or the depositor's remark. Unless noted, calls follow the shape of the dose curve; as a rule, active = well fitted inhibition curve with a large enough effect (not every such curve was filed as active); inconclusive = small, poorly fitted or top-dose-only effect, or another doubt; inactive = no such curve, though single readings can be large or run the other way. Unless noted, % is scaled to controls: 0 for no effect and ±100 for the full control effect.

SMILES | HPGD inh | ALDH1A1 inh | PNC inhibitor
CC1(C)CC(=O)CC(C)(C)N1OC(=O)c1ccccn1 | -6% | -5% | 42
C=CCn1c(SCc2c(C)noc2C)nnc1C1COc2ccccc2O1 (stereo not drawn) | -9% | 2% | ?
Cc1sc(NC(=O)c2ccco2)nc1-c1ccccc1 | 14µM* | -5% | ?
N=C1C(c2nc3ccccc3c(=O)[nH]2)=C(O)CN1CCO | ? | ? | 26
O=P(O)(O)c1ccccc1OCCOCCOc1ccccc1P(=O)(O)O | -7% | ? | 24
Cc1ccc(NNS(=O)(=O)c2ccc(C)cc2)cc1 | 4µM* | 6.3µM* | ?
COc1nc(N(c2ccccc2)c2ccccc2)nc(-n2ccnc2)n1 | -13% | 1.4µM* | -29
CCc1nnc(NC(=O)c2ccc3ccccc3n2)s1 | . | 18µM* | .
COc1ccc(CC(NC(C)=O)C(=O)NC2CCN(c3nc(C)cc(C)c3C#N)CC2)c(OC)c1 (stereo not drawn) | ? | ? | 4
CCOc1ccc(NC(=O)CSc2nccn2C)cc1 | -9% | 4% | -100*
CCOC(=O)C1=C(C)NC2(O)c3ccccc3C(=O)C12O (stereo not drawn) | -15% | ? | 20
CC(CCc1ccccc1)NC(=O)c1ccc(NC(=O)c2cccc(Br)c2)cc1 (stereo not drawn) | -14% | -5% | -113*
CCOCC(=O)Nc1ccc(S(=O)(=O)NCCc2ccccc2)cc1 | -5% | 10µM* | 3
CC(=O)N(Cc1ccccc1)c1nc(-c2ccccc2)cs1 | . | -3% | .
Clc1ccc(CNCc2cccs2)cc1Cl | -9% | 0% | 4
Cc1cc(Nc2cccc(C)c2C)n2nc(C)nc2n1 | -8% | 17% | 57
Cc1ccc(S(=O)(=O)NNC(=O)C(=O)NNS(=O)(=O)c2ccc(C)cc2)cc1 | . | -6% | .
CNC(=O)/C(C#N)=C/c1cn(CC(=O)OC)c2ccccc12 | . | -4% | .
Cc1ccc(/C=N/N2C(=O)C3C(C2=O)C2C=CC3C23CC3)o1 (stereo not drawn) | -17% | ? | -26
Cc1ccccc1-c1cnn(-c2cccc([N+](=O)[O-])c2)c1N | . | -2% | .
Cc1cc(C)c(NC(=O)CSc2nc3ccc(NC(=O)CSc4nnnn4-c4ccccc4)cc3s2)c(C)c1 | -18% | ? | 10
CCOC(=O)NCCOC(=O)Nc1ccc(Cl)cc1 | . | 5% | .
Cc1ccc2occ(C3N[C@H](C(=O)O)CS3)c(=O)c2c1 (stereo partly drawn) | -9% | 1.4µM* | -22
Cc1nnc2n1NC(c1ccc(Cl)cc1)C(C(=O)N1CCC(C)CC1)S2 (stereo not drawn) | -2% | 12% | -112*
N#C/C(C(=O)NCc1ccccc1)=C1/N=C(NC(=O)c2cccs2)c2ccccc21 | -21% | -15% | 34
SMILES | HPGD inh | ALDH1A1 inh | PNC inhibitor
CC1CCN(C(=O)CSc2nnc(-c3ccc(S(=O)(=O)N4CCOCC4)cc3)n2C)CC1 | ? | ? | -100*
CCn1c(SCC(=O)Nc2nccs2)nnc1-c1ccc(S(=O)(=O)N2CCCCC2)cc1 | -16% | ? | 34
Cn1c(Cc2cccs2)nnc1SC/C=C/c1ccccc1 | -27% | -5% | -100*
O=C(CCNc1ccc(Br)cc1)c1cccc([N+](=O)[O-])c1 | . | 0.63µM* | .
CN1CCC(NC(=O)c2ccncc2)CC1 | . | 12% | .
COC(=O)c1ccc(-c2ccco2)n1Cc1nc(-c2ccc(OC)c(OC)c2)oc1C | ? | 7.9µM* | ?
Cc1sc2cc(-c3cccc([N+](=O)[O-])c3)c(-c3cccc([N+](=O)[O-])c3)c[n+]2c1C | -4% | -4% | ?
COc1cc(OC)cc(C(=O)N[C@H](C(=O)OCC(=O)NC(=O)c2cccn2C)C(C)C)c1 | . | -10% | .
O=C(CN1CCOCC1)Nc1ccc(Oc2ccc(NC(=O)CN3CCOCC3)cc2)cc1 | ? | 18µM* | 5
Cc1cc2c(n1-c1ccc(Br)cc1)CC(C)(C)CC2=O | -2% | 1% | ?
COc1ccccc1/C=C1\SC(=S)N(CC(=O)Nc2nnc(C)s2)C1=O | . | 4% | .
O=C(CSc1nnc(-c2ccccc2O)o1)Oc1ccc(OCc2ccccc2)cc1 | ? | -6% | ?
CCOC(=O)c1c(N)sc2c1CCCC2 | ? | 20µM* | ?
O=C(Nc1cccs1)NC1CCCC1 | 32µM* | 7.1µM* | 29
Cc1cc(C)cc(NC(=O)CCC(=O)Nc2cc(C)on2)c1 | -17% | -3% | -100*
O=[N+]([O-])c1cccc(Cl)c1NCCNS(=O)(=O)c1ccccc1 | -24% | 11µM* | ?
CC(=NCCN1CCNCC1)C1=C(O)CC(C)(C)CC1=O | . | 25µM* | ?
CCOC(=O)CCCN | -4% | -7%[13.5 µM] | .
COc1ccc(/C=N/Nc2cn[nH]c(=O)c2Cl)cc1 | . | 1% | .
CC(C)=NNC(=O)c1c(O)c2ccccc2[nH]c1=O | . | 13µM* | .
O=C(O)CC1S/C(=N\N=C2CCCCCCC2)N(c2ccccc2)C1=O (stereo not drawn) | . | 9% | .
C[C@@H]1CC[C@H]2C(=O)N3[C@@H](CC[C@@H](C)[C@@H]3c3ccc(Br)cc3)C(=O)N2[C@@H]1c1ccc(Br)cc1 | . | -9%[13.5 µM] | .
CCC(CC)C(=O)NCc1ccccc1Cl | -16% | 20% | 7
Cc1ccc(CSCC(=O)N2CCN(c3ccc(F)cc3)CC2)cc1 | -8% | -9% | -3
CC1CCCCN1C(=S)NCc1ccco1 (stereo not drawn) | . | -4% | .
SMILES | HPGD inh | ALDH1A1 inh | PNC inhibitor
COc1ccccc1C(=O)O/N=C(/C)c1ccc(N2C(=O)C3CCCCC3C2=O)cc1 (stereo not drawn) | 25µM* | 13µM* | 22
COc1ccc2cc(C(=O)Nc3ccc(S(N)(=O)=O)cc3)sc(=O)c2c1OC | . | -9% | .
O=C(CSc1nccn1-c1ccccc1)Nc1ccc2c(c1)OCO2 | -18% | ? | -21
O=C(NCc1ccc(Cl)cc1)c1cccc(NC(=O)c2ccccc2)c1 | ? | -6% | -100*
Cc1ccc(-c2csc3nnc(SCC(=O)Nc4cccc(C)n4)n23)cc1 | -12% | -2% | 29
C=CCN1C(=O)/C(=C2/Sc3ccc(OC)cc3N2C)SC1=Nc1ccccc1 | . | -3% | .
COc1ccc(N(C(=O)c2ccco2)S(=O)(=O)c2cc(OC)ccc2OC)cc1 | -18% | ? | -18
Cc1ccc(S(=O)(=O)NCC(=O)N2CCCC2)cc1 | -5% | 3% | 22
COC(=O)CNC(c1ccccc1)c1cc(Br)ccc1NC(=O)CCN1CCOCC1 (stereo not drawn) | ? | -1% | -9
O=C1C2C3C=CC(C3=C3CCCCC3)C2C(=O)N1c1ccccc1 (stereo not drawn) | -2% | 10µM* | 20
Cc1nn(-c2ccccn2)c2c1C(c1c(F)cccc1Cl)C1=C(N2)c2ccccc2C1=O (stereo not drawn) | -11% | ? | ?
CN(C)S(=O)(=O)c1ccc(C(=O)N2CCOCC2)cc1 | -8% | 7% | -11
O=C(NCCc1ccccn1)c1cccc(S(=O)(=O)N2CCCCCC2)c1 | -4% | -6% | -2
CCCOc1ccc(C(=O)N2CCCC2C(=O)O)cc1 (stereo not drawn) | -7% | -3% | 36
CCCc1nc(NC(=O)c2ccccc2)nc(NC(=O)c2ccccc2)n1 | . | 8% | .
Cn1c(=O)[nH]c(=O)c2c1nc(N1CCNCC1)n2Cc1cccc2ccccc12 | -18% | -4% | ?
Cc1ccccc1-c1nc(CN2CCC(C(=O)O)CC2)c(C)o1 | 0% | 20% | 5
